Screening data as filed in PubChem BioAssay.
Rows were chosen to be rich in hits. Some 0.77% of all compounds tested hit in one or more screens of this group.
RecA intein inh: Mtb RecA intein splicing inhibitors, primary screen, biochemical, fluorescence, HTS | Protein RecA (Mycobacterium tuberculosis (strain ATCC 25618 / H37Rv)), P9WHJ3 | cell-free RecA intein splicing | inhibition, % (concentration not given with the values) | hit rate 0.75% among 290,000 | AID 2221, 2009; in the data active = inhibition above about 30%;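 note: 0% = vehicle wells and 100% = reference inhibitor control wells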
RmlCD inh 1536: M. tuberculosis RmlC/RmlD coupled enzyme inhibitors, primary screen, biochemical, compound mixtures, 384-well, from 1536-well plates; RmlC+RmlD coupled enzyme assay, percent inhibition; primary screen in compound mixtures; inhibition, % at 3.6 µM; AID 1533, 2009; dTDP-4-dehydrorhamnose reductase (Mycobacterium tuberculosis (strain ATCC 25618 / H37Rv)) …; hit rate 0.03% among 160,000; in the data active = inhibition mostly above about 34%, no sharp cut-off
Target sequence (P9WH09 whole entry, looked up): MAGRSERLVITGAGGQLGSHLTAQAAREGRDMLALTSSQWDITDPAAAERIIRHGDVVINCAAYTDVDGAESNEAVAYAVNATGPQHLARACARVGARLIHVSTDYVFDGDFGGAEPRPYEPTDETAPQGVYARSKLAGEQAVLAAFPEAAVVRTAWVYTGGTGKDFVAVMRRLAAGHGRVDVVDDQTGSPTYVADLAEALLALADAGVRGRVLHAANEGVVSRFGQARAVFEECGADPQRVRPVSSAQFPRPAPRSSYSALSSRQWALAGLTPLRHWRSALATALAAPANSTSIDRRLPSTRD
Target sequence (P9WH11 whole entry, looked up): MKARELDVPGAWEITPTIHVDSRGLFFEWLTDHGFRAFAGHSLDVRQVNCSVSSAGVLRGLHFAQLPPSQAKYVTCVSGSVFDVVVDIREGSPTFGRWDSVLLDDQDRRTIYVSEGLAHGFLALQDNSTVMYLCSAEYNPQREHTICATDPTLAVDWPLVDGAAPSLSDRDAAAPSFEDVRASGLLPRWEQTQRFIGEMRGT
GFP chromophore: counter-screen: blocks GFP chromophore formation, dose response, counter-screen, biochemical, fluorescence, homogeneous; cell-free GFP chromophore formation; hit rate 83% among 2,100; shares compounds with RecA intein inh; EC50, µM; call rule not given here
* = called active by the depositor; . = no result shown.

SMILES	RecA intein inh	RmlCD inh 1536	GFP chromophore
COc1ccc(NC(=O)c2nc(S(=O)(=O)Cc3cccc(C)c3)ncc2Cl)c(OC)c1	4	.	.
COc1ccc2noc3c2c1C(=O)c1ccccc1-3	60*	.	10*
O=C(CCl)N1c2ccccc2OCC1c1ccccc1 (stereo not given)	81*	10	4.5*
CCCCNC(=O)c1cccc2c(=O)c(C)c(-c3ccccc3)oc12	-5	10	.
CCc1ccc(OCC(=O)c2c(O)c3ccccc3oc2=O)cc1	-1	-13	.
Cc1ccc(NC(=O)C(=Cc2ccc(C(=O)O)cc2)C(=O)Nc2ccc(C)cc2C)c(C)c1	83*	4	7.6*
O=S(=O)(Nc1ccc(-n2cnnn2)cc1)c1ccc(F)c(F)c1F	30*	2	>38
CCC(C)Sc1cc(-c2nc3ccccn3c2NC2CCCCC2)ccc1OC (stereo not given)	14	.	.
COc1cc2cc(C)c(SCC(=O)N3CCN(C(=O)c4ccco4)CC3)nc2cc1OC	-2	6	.
Oc1cccc(Nc2nc(-c3ccccc3Cl)nc3ccccc23)c1	35*	.	>38
Cc1[nH]n(-c2ccccc2)c(=O)c1Sc1ccc(Cl)cc1	57*	4	20*
CCOC(=O)c1sc(N(Cc2ccccc2)C(=O)CCl)nc1C	88*	.	3.1*
Cc1ccc(C(=O)c2cc(C)sc2N)cc1	0	7	.
COc1cc(CNc2ccc3[nH]c(=O)[nH]c3c2)cc(Cl)c1OCC(=O)NC(C)(C)C	1	9	.
Nc1nc2nc(-c3ccc(Cl)cc3)cc(C(F)(F)F)n2n1	-35	.	.
O=C(c1ccc(F)cc1)N1CCN(c2ccc([N+](=O)[O-])c(N3CCOCC3)c2)CC1	-1	-11	.
Cc1ccc(C)c(N(CC(=O)NC2CCCC2)C(=O)CNC(=O)c2cccs2)c1	-1	.	.
CCCc1nnc(NC(=O)c2nc(S(=O)(=O)Cc3cccc(C)c3)ncc2Cl)s1	85*	.	>38
COc1cc(NCCCCCCCN)c2ncccc2c1	72*	.	5.2*
COC(=O)CS(=O)(=O)c1nnc([C@H](Cc2ccccc2)NC(=O)OC(C)(C)C)o1	69*	.	14*
CCOC(=O)c1c(NC(=S)N2CCCCC2)sc2c1CCN(C(=O)OCC)C2	33*	14	25*
CSc1ccccc1OCc1cc(C(=O)NC2CCOC(C)(C)C2)no1 (stereo not given)	2	.	.
ON1C2CCCCC2N(O)C1c1ccccc1F (stereo not given)	-5	.	.
CC1CCc2c(c3ccccc3n2C(=O)CCl)C1 (stereo not given)	41*	.	0.69*
O=C(CCNc1ccc(Cc2ccncc2)cc1)c1cccc([N+](=O)[O-])c1	1	-10	.
SMILES	RecA intein inh	RmlCD inh 1536	GFP chromophore
Cc1ccc(C(=O)N2CCN3C(=O)c4ccccc4C23c2ccc(Cl)cc2)cc1 (stereo not given)	13	.	.
CC(=O)N(Cc1ccc(F)cc1)C1=C(NCCc2ccccc2)C(=O)c2ccccc2C1=O	78*	.	11*
Cn1cccc1CC(=O)N/N=C/C(Cl)=C/c1ccccc1	3	9	.
O=C1C(C2=C(O)c3ccccc3C2=O)=Nc2ccccc21	47*	.	1.8*
CCOc1ccc(C(=O)Cn2cnnc2C#N)cc1	9	.	.
COc1cc(/C=C2/C(=O)N(c3ccc([N+](=O)[O-])cc3)N=C2N2CCOCC2)ccc1O	46*	12	23*
O=C(Cc1cc(=O)[nH][nH]1)N/N=C/c1c(F)cccc1Cl	95*	-4	7.9*
COc1cccc(C2C3=C(CCCC3=O)Nc3[nH]n(-c4ccccc4)c(=O)c32)c1 (stereo not given)	0	-3	.
CC#CCN1c2ccccc2[C@]23C[C@@H](C(=O)OC)N(C(=O)C4CCC4)C2=NC(C(=O)OC)=C(C(=O)OC)[C@H]13	7	-2	.
Fc1ccc(-c2cnc[nH]2)cc1	3	-7	.
CN1CCN(C(=O)NC2CCCCC2)CC1	0	.	.
CC(C)(C)OC(=O)N[C@@H](Cc1ccccc1)c1nnc(SCC(N)=O)o1	-1	3	.
COc1ccc(C(C(=O)NC(C)(C)C)N(C(=O)CNC(=O)c2cccs2)c2ccc(NC(C)=O)cc2)cc1OC (stereo not given)	4	-3	.
Clc1ccc(-n2nnnc2Sc2ncnc3sccc23)cc1	39*	.	10*
COc1ccccc1N1CCN(S(=O)(=O)c2c(C(=O)N3CCOCC3)c(C)n(C)c2C)CC1	2	.	.
C#CC(=O)N(c1ccc(OC)cc1OC)C(C(=O)NC1CCCC1)c1cccs1 (stereo not given)	.	29	.
Cc1ccc(S(=O)(=O)N[C@@H](Cc2ccccc2)C(=O)CCl)cc1	93*	.	1.9*
O=c1[nH]cc(NCCc2ccccc2)c(=O)[nH]1	52*	-12	5.5*
O=C(NC1CCCCC1)C(c1cccnc1)N(C(=O)CCl)c1ccccc1Cl (stereo not given)	10	-7	.
N#CC1=C(N)Oc2cc(N)ccc2C1c1ccc(Cl)cc1 (stereo not given)	-13	.	.
O=C(CSc1n[nH]c(-c2cccs2)n1)NC1CCS(=O)(=O)C1 (stereo not given)	0	.	.
O=C(O)c1cccc(Cn2c(Cl)c(/C=N/Nc3ccccc3)sc2=O)c1	30*	-10	>38
O=C(c1cc(N2C(=O)C3C4CCC(C4)C3C2=O)ccc1Cl)N1CCN(c2ccccc2F)CC1 (stereo not given)	-7	-10	.
Cc1c(C(=O)N(Cc2ccccc2)Cc2cccs2)cnn1-c1ccc(Cl)cc1	12	6	.
CCCSc1cc(NCCOC(=O)CCC)c([N+](=O)[O-])c2nonc12	60*	2	9.9*
SMILES	RecA intein inh	RmlCD inh 1536	GFP chromophore
O=S(=O)(/N=C(/Nc1ccccc1F)c1ccccc1)c1ccccc1	0	3	.
O=C(CC1NCCc2ccccc21)Nc1ccccc1Cl (stereo not given)	-2	-15	.
Cc1ccc(-c2csc3ncn(CC(=O)OC(C)C)c(=O)c23)cc1	1	.	.
Cc1ccc(-c2[nH]nc3c2C(c2ccc(OC(=O)N4CCOCC4)cc2)C(C#N)=C(N)O3)cc1 (stereo not given)	82*	-12	11*
CNC(=S)N(Cc1ccc(OC)cc1)Cc1cc2cccc(C)c2[nH]c1=O	9	-14	.
COc1cc(C=C2C(=O)c3ccccc3C2=O)ccc1O	46*	-10	>38
CSc1nc(-c2ccc(Cl)cc2)nn1C(=O)c1ccccc1	4	13	.
CCn1c(=O)c(C(=O)CN2CCN(S(=O)(=O)c3ccc(C)cc3C)CC2)c(N)n(Cc2ccccc2)c1=O	8	11	.
C/C(CC(=O)Nc1ccccn1)=N\NC(=O)c1ccncc1	85*	.	6.8*
CCC(=O)CC(c1ccccc1)c1c(O)c2ccccc2sc1=O (stereo not given)	-4	66	.
COc1cccc(-c2ccc(C#N)c(=O)[nH]2)c1	-1	-9	.
Cn1c(N)c(C(=O)COC(=O)c2ccc3c(c2)C(=O)N(c2ccc(Cl)cc2)C3=O)c(=O)n(C)c1=O	3	.	.
Cc1cc(=S)[nH]c2c(C)cccc12	-2	-7	.
